Values without a mark were called inactive. Inconclusive results are not listed. Entries that show only a call come without a potency. Calls of active or inactive are those of the source. Unless noted, calls follow the shape of the dose curve; as a rule, active = well fitted curve in the direction sought with a large enough effect; inconclusive = small, poorly fitted or top-dose-only effect, or another doubt; inactive = no such curve, though single readings can be large; an effect the other way counts as inactive or inconclusive.
Experiments:
[1] = molecular target: Rap guanine nucleotide exchange factor 3 (Homo sapiens) (UniProt O95398); experiment: Confirmatory qHTS for antagonist of cAMP-regulated guanine nucleotide exchange factor 3 (EPAC1) (AID 1645880); conditions: EPAC1 Rap1B-BODIPY-GDP exchange, fluorescence; activity, negative = inhibition: at 115 µM (top of the series); also: nearly all actives have a fitted effect of over 55% in size
Summary of the method: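 Nucleotide exchange uses 100 nM EPAC1, 250 nM RAP1B-BODIPY-GDP and 50 uM GDP, with compounds in a concentration-titration series. After 5 min at room temperature, fluorescence (480 nm ex/540 nm em) is read every 5 min for 30 min. Data are normalized to control ATA and DMSO.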

[2] = molecular target: Rap guanine nucleotide exchange factor 4 (Homo sapiens) (UniProt Q8WZA2); experiment: Confirmatory qHTS for agonist of cAMP-regulated guanine nucleotide exchange factor 4 (EPAC2) (AID 1645884); conditions: EPAC2 GEF activity, Rap1B-BODIPY-GDP fluorescence; series mostly up to 154 µM;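 also: nucleotide exchange releases bodipy-GDP from Rap1 and this lowers its fluorescence; nearly all actives have a fitted effect of over 65% in size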; also: potency is read from the fitted curve at half-maximal effect
[3] = molecular target: Rap guanine nucleotide exchange factor 3 (Homo sapiens) (UniProt O95398); experiment: Counterscreen qHTS for antagonist of cAMP-regulated guanine nucleotide exchange factor 3 (EPAC1) (AID 1645888); conditions: Rap1B-BODIPY-GDP nucleotide exchange, fluorescence; series mostly up to 154 µM;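 also: fluorescence loss as bound BODIPY-GDP is released from Rap1B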
Summary of the method: (§1)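 Measured: fluorescence of BODIPY-GDP bound to Rap1B, which falls as exchange proceeds. Conditions include 50 uM competing GDP, 5 and 30 min reads, and a later cAMP challenge for antagonist detection.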

[4] = molecular target: Rap guanine nucleotide exchange factor 4 (Homo sapiens) (UniProt Q8WZA2); experiment: Confirmatory qHTS for antagonist of cAMP-regulated guanine nucleotide exchange factor 4 (EPAC2) (AID 1645885); conditions: EPAC2 Rap1B-BODIPY-GDP exchange fluorescence, biochemical; series mostly up to 12.7 µM; also: nearly all actives have a fitted effect of over 25% in size
[5] = molecular target: Rap guanine nucleotide exchange factor 3 (Homo sapiens) (UniProt O95398); experiment: Counterscreen qHTS for agonist of cAMP-regulated guanine nucleotide exchange factor 3 (EPAC1) (AID 1645889); conditions: EPAC1 Rap1B-BODIPY-GDP exchange, fluorescence; series mostly up to 154 µM; also: nearly all actives have a fitted effect of over 40% in size; also: potency is read from the fitted curve at half-maximal effect
Summary of the method: as §1

[6] = AP1 Signaling Pathway (AID 357; active = well fitted curve in either direction with a large enough effect, not every such curve was filed as active;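 also: ME-180 reporter cells stimulated with EGF at its EC50 level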); conditions: ME-180 AP-1-bla reporter, EGF-induced, beta-lactamase ratio, 5 h; at 7.69 µM (top of the series) unless noted
Summary of the method: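 A ratiometric CCF4 readout (405 nm excitation; 460 and 530 nm emission) quantified AP-1-driven beta-lactamase in ME-180 cells after 5 h with compound and EC50 EGF; AC50 values were derived for activators and inhibitors.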

[7] = molecular target: Cytochrome P450 1A2 (Homo sapiens) (UniProt P05177); experiment: p450-cyp1a2 (AID 410; calls by dose curve; also: potency is read from the fitted curve at half-maximal effect); conditions: recombinant CYP1A2, luciferin-ME demethylation, luminescence; series mostly up to 57 µM
Summary of the method: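 Human CYP1A2 (20nM) demethylated Luciferin-ME at its Km (100uM) in 100mM KPO4. After 10 min compound preincubation, NADPH regeneration ran the reaction 60 min at room temperature. Luciferin was read by luminescence, normalized to 57 uM furafylline.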

[8] = NFAT Signaling Pathway (AID 444; active = well fitted curve in either direction with a large enough effect, not every such curve was filed as active;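 also: carbachol stimulus at about its EC50 of 1 µM final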); conditions: Jurkat NFAT-bla M1, carbachol, beta-lactamase ratio, 5 h; at 7.69 µM (top of the series) unless noted
Summary of the method: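 Jurkat cells carrying an NFAT-driven β-lactamase reporter and co-transfected muscarinic M1 receptor were treated with compound plus carbachol (1 uM final, an EC50 level) for 5 h at 37 °C. CCF4 loading followed for 1 h at RT; 460/530 nm ratio gave %activity.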

[9] = Stat Signaling Pathway (AID 446; active = well fitted curve in either direction with a large enough effect, not every such curve was filed as active;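 also: ME-180 cervical cancer cells given 40 pM IL-6 alongside compound; SIE-controlled beta-lactamase reporter measured as 460/530 nm FRET emission ratio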); conditions: ME-180 SIE beta-lactamase reporter, IL-6 stimulated, 5 h; series mostly up to 7.69 µM
Summary of the method: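 Reporter line: ME-180 cervical carcinoma, SIE-beta-lactamase. Treatment: compound with 40 pM IL-6, 5 hrs, 37 C, in low-serum OPTI-MEM with 10 mM HEPES pH 7.3. Detection: 460/530 nm fluorescence.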

[10] = molecular target: Glucocorticoid receptor (Homo sapiens) (UniProt P04150); experiment: GR-EFC Redistribution (AID 451; calls by dose curve; also: potency is read from the fitted curve at half-maximal effect); conditions: CHO-K1 GR-EFC translocation, beta-gal luminescence, 2 h
Summary of the method: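 CHO-K1 cells stably expressing nuclear-localized β-gal enzyme acceptor and GR fused C-terminally to the enzyme donor fragment; ligand-driven nuclear translocation restores β-gal by complementation. Compounds titrated up to 46 uM final, 2 h at 37 °C; luminescence read.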

[11] = molecular target: Mitogen-activated protein kinase 10 (Mus musculus) (UniProt Q61831); experiment: JNK3 AlphaScreen Assay (AID 530; active = well fitted curve in either direction with a large enough effect, not every such curve was filed as active;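 also: kinase came from lysate of stimulated human HepG2 cells; signal reports phosphorylation of biotinylated GST-cJun 1-79 at Ser73 with 10 µM ATP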); conditions: JNK3 lysate, c-Jun phosphorylation; series mostly up to 57.1 µM
Summary of the method: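 JNK3 came from HepG2 lysates pre-activated with IL-1beta and TNF-alpha and phosphorylated biotinylated GST-cJun (1-79) at 10 uM ATP, pH 7.6, room temperature. Compounds were titrated. AlphaScreen signal used anti-phospho-cJun (Ser73) antibody.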

[12] = molecular target: 3',5'-cyclic-AMP phosphodiesterase 4B (Homo sapiens) (UniProt Q07343); experiment: qHTS Assay for Inhibitors of PDE-IV (AID 607; active = well fitted activation curve with a large enough effect in the main read-out, with a control signal flat, not every such curve was filed as active); conditions: HEK293 ACTOne CNG channel cells, membrane potential fluorescence; series mostly up to 22.9 µM
Summary of the method: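 Cell-based read-out of cAMP via a modified cyclic nucleotide-gated channel and membrane potential dye (535/590 nm) in HEK293 cells expressing PDE4 endogenously. Compounds tested up to 22.9 uM final; 100 uM RO 20-1724 reference.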

[13] = molecular target: Cytochrome P450 3A4 (Homo sapiens) (UniProt P08684); experiment: qHTS Assay for Inhibitors and Substrates of Cytochrome P450 3A4 (AID 884); conditions: recombinant CYP3A4, Luciferin-PPXE luminescence; series mostly up to 57.1 µM; also: potency is read from the fitted curve at half-maximal effect; nearly all actives have a fitted effect of over 50% in size
Summary of the method: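 20 nM human CYP3A4 with 25 uM Luciferin-PPXE (at KM) in 200 mM KPO4, preincubated 10 min with compound; NADPH regeneration started a 60 min RT reaction. Luciferin detected by luminescence, normalized to 57 uM ketoconazole as full inhibition.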

[14] = molecular target: Cytochrome P450 3A4 (Homo sapiens) (UniProt P08684); experiment: qHTS Assay for Activators of Cytochrome P450 3A4 (AID 885); conditions: recombinant CYP3A4, Luciferin-PPXE luminescence, 60 min; series mostly up to 57.1 µM; also: nearly all actives have a fitted effect of over 65% in size
Summary of the method: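 Signal was normalized against complete inhibition by 57 uM ketoconazole. The reaction used 20nM CYP3A4 with 25uM Luciferin-PPXE, 10-min compound preincubation and a 60-min NADPH-supported step at RT.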

[15] = qHTS Assay for Identification of Small Molecule Agonists for Hypoxia Response Element Signaling Pathway (AID 914; active = well fitted activation curve with a large enough effect in the signal ratio, with a control signal flat, not every such curve was filed as active; the % refers to the signal ratio); conditions: ME-180 (cervical carcinoma) HRE-bla reporter, beta-lactamase ratio, CoCl2, 17 h; activation: active compounds read high
Summary of the method: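 Read-out: CCF4 FRET ratio of 460nm to 530nm emission (excitation 405nm) after 2.5 hours at room temperature, taken from HRE-bla ME-180 cells that had been exposed to compound and EC50 CoCl2 for 17 hours.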

[16] = molecular target: Tumor susceptibility gene 101 protein (Homo sapiens) (UniProt Q99816); experiment: qHTS Assay for Iinhibitors of HIV-1 Budding by Blocking the Interaction of PTAP/TSG101: Hit Validation (AID 651600); conditions: PTAP peptide/TSG101 UEV interaction, biochemical assay; series mostly up to 57.5 µM; also: nearly all actives have a fitted effect of over 70% in size; also: potency is read from the fitted curve at half-maximal effect
Summary of the method: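 Fluorescence polarization binding assay: Tsg101 binding domain (10 uM final) pre-dispensed with compounds, then FITC-labeled PTAP-motif peptide (50 nM final) added; 20 min at r.t. in HEPES pH 7.5 buffer with NaCl, Tween 20, EDTA, TCEP.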

Sequence of Rap guanine nucleotide exchange factor 3 (Homo sapiens) (O95398 whole entry, looked up): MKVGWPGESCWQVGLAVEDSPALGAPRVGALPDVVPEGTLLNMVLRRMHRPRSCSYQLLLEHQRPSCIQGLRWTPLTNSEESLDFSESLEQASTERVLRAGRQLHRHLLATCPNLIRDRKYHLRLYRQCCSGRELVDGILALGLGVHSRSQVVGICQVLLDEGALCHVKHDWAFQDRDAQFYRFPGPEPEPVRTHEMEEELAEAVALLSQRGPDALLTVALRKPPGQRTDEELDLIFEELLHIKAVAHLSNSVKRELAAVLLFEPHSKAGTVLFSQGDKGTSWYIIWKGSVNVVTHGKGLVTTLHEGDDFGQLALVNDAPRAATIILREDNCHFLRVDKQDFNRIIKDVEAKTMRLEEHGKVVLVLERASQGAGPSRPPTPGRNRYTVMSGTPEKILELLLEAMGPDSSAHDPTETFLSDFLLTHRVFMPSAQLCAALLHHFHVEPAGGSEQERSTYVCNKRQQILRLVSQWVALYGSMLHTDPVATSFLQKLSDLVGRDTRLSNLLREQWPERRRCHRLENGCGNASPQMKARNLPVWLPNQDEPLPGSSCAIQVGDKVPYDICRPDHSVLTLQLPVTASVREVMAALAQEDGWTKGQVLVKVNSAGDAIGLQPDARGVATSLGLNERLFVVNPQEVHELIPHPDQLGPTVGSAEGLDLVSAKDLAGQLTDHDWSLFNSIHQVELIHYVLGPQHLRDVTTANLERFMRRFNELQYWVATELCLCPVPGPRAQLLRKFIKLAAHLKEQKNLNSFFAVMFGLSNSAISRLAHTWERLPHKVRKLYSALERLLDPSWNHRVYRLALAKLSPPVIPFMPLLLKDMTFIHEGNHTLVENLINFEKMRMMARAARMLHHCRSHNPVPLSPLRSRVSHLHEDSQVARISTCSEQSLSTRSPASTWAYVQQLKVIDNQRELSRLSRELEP
Sequence of Rap guanine nucleotide exchange factor 4 (Homo sapiens) (Q8WZA2 whole entry, looked up): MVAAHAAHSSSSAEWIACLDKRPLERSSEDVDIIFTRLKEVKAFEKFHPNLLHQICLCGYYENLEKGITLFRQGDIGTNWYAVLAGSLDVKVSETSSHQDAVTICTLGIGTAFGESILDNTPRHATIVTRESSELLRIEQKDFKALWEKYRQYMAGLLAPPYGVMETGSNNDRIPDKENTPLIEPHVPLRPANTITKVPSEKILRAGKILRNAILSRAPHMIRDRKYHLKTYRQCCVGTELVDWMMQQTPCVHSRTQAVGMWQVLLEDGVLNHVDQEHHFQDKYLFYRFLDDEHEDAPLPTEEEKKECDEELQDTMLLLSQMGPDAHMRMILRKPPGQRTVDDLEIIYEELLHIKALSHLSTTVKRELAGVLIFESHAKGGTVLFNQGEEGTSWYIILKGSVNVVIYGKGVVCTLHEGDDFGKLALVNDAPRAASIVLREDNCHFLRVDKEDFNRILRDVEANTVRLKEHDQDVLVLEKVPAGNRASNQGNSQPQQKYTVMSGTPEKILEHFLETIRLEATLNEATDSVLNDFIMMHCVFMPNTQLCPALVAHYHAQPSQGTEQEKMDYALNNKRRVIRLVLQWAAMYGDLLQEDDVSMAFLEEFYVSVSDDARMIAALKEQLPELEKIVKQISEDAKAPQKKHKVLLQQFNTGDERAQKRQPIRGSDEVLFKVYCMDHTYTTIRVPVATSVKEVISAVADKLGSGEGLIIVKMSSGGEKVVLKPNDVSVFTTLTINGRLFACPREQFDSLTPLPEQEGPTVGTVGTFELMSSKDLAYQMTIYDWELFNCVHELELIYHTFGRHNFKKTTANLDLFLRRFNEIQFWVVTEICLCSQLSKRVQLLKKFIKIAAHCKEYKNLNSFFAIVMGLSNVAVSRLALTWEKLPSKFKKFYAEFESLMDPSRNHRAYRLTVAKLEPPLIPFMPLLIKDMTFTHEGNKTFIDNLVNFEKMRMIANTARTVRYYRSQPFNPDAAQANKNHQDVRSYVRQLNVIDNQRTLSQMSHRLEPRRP
Sequence of Cytochrome P450 3A4 (Homo sapiens) (P08684 whole entry, looked up): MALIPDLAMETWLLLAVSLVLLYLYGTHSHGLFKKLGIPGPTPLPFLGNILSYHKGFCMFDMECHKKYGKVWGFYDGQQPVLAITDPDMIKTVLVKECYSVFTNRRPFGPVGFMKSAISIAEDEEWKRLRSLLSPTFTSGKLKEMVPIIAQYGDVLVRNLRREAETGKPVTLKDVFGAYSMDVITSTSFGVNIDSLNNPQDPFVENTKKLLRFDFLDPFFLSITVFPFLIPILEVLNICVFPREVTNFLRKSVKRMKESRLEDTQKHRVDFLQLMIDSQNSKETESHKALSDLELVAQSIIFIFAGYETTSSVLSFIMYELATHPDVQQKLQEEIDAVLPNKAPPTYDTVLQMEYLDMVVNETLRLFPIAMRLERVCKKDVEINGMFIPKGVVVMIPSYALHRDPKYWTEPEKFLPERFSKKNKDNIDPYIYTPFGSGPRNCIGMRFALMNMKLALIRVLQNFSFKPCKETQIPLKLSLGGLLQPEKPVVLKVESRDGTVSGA
Sequence of Tumor susceptibility gene 101 protein (Homo sapiens) (Q99816 whole entry, looked up, the tested form may be a part): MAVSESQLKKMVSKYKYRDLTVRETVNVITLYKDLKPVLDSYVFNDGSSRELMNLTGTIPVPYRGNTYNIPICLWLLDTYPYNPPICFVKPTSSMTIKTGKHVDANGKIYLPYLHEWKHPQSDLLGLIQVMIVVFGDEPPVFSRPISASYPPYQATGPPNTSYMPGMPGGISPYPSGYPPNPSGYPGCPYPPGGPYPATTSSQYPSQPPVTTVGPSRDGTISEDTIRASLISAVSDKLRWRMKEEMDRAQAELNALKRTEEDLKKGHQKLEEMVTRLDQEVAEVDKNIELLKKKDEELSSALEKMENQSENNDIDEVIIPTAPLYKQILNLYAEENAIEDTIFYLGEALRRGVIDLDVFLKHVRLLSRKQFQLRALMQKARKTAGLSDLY
Sequence of Cytochrome P450 1A2 (Homo sapiens) (P05177 whole entry, looked up): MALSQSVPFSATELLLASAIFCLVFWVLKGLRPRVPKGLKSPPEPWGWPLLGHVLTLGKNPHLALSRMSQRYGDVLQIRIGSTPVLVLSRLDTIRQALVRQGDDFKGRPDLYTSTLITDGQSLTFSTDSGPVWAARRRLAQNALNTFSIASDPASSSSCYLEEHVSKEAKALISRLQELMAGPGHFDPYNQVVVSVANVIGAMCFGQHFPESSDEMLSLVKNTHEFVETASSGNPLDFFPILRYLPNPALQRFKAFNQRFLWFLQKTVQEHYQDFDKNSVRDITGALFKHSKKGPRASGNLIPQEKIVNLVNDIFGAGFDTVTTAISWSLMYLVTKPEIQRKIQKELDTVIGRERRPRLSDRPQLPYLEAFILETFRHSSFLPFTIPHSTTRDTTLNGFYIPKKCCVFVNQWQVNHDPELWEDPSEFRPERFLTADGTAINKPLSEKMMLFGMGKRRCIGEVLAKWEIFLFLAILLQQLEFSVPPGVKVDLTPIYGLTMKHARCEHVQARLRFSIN
Sequence of 3',5'-cyclic-AMP phosphodiesterase 4B (Homo sapiens) (Q07343 whole entry, looked up): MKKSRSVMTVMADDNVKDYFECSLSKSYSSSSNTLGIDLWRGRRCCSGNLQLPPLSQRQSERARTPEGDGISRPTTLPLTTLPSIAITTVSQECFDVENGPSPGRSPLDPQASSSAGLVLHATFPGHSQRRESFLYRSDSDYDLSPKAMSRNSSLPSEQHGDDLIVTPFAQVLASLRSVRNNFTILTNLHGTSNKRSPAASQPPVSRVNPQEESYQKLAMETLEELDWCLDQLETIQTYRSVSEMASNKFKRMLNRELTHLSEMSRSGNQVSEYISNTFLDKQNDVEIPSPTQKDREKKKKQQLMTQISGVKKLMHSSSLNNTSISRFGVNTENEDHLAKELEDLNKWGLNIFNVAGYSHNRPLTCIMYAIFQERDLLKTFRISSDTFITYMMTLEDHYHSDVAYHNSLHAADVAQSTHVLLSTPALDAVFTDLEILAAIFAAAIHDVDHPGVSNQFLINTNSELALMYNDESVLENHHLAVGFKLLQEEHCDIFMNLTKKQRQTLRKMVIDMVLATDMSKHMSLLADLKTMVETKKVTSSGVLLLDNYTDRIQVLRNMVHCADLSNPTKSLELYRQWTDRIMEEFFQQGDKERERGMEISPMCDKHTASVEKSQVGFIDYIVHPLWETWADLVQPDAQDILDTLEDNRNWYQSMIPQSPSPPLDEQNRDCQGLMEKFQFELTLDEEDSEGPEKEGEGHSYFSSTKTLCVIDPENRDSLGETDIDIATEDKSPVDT
Sequence of Glucocorticoid receptor (Homo sapiens) (P04150 whole entry, looked up, the tested form may be a part): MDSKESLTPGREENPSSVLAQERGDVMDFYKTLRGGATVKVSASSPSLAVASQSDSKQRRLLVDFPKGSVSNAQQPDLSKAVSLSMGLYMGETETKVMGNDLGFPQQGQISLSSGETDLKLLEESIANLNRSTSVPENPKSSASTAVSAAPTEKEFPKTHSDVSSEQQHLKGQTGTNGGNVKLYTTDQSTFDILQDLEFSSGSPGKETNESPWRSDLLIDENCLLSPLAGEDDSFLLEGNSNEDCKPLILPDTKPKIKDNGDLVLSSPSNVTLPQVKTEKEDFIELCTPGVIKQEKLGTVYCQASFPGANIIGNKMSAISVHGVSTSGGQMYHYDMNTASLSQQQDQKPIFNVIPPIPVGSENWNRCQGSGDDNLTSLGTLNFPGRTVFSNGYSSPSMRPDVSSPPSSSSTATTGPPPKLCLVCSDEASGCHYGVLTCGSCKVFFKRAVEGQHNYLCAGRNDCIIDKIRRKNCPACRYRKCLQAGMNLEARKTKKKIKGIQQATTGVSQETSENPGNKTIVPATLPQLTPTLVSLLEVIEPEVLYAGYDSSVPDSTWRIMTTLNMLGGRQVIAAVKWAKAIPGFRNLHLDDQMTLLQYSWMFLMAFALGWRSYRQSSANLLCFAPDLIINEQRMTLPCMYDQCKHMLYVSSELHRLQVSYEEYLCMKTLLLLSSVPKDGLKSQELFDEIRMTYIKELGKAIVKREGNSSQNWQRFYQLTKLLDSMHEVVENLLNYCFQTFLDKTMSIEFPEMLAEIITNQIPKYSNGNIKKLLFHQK

## O=C(NCCOc1ccc(F)cc1)c1ccccc1SCc1ccccc1
[1]
  Potency: inactive
[2]
  activation: 7.88% [at 17.1 µM, percent relative to cAMP agonist control]
[3]
  activity change, negative = inhibition: 18.3% [at 30.8 µM]

## O=S1(=O)C=C(Oc2ccc3ccccc3c2)c2ccccc21
[1]
  Potency: inactive
[2]
  activation: -2.76% [at 17.1 µM, percent relative to cAMP agonist control]
[3]
  activity change, negative = inhibition: 21.2% [at 30.8 µM]

## COc1ccc(-c2csc3nc(C)nc(N4CCCCC4)c23)cc1OC
[1]
  Potency: inactive
[4]
  Potency: inactive
[3]
  Potency: inactive

## O=C1N(Cc2ccccc2)c2ccc(Cl)cc2C12OCCO2
[1]
  Potency: inactive
[2]
  activation: 2.15% [at 17.1 µM, percent relative to cAMP agonist control]
[3]
  activity change, negative = inhibition: -8.76% [at 30.8 µM]
[5]
  activation: 35.6% [at 30.8 µM]

## Brc1ccccc1Cn1c(-c2cncs2)nc2ccccc21
[1]
  Potency: inactive
[2]
  Potency: inactive
[3]
  Potency: inactive

## COc1cc2c(cc1OC)C1(C)N(CC2)C(C(C)=O)=NN1c1ccc(Cl)cc1 (stereo unspecified)
[1]
  Potency: inactive
[2]
  activation: 18% [at 17.1 µM, percent relative to cAMP agonist control]
[3]
  activity change, negative = inhibition: 5.93% [at 30.8 µM]
[5]
  Potency: 3.55 µM (active)

## COc1cccc(C(=O)c2sc3nc(-c4ccccc4)cc(C(F)(F)F)c3c2N)c1
[1]
  Potency: inactive
[2]
  Potency: inactive
[3]
  Potency: inactive
[5]
  Potency: 56.2 µM (active)

## Cc1ccccc1C(=O)O/N=C(\c1ccccc1)c1ccccn1
[1]
  Potency: inactive
[2]
  activation: 8.13% [at 17.1 µM, percent relative to cAMP agonist control]
[3]
  activity change, negative = inhibition: 3.56% [at 30.8 µM]

## CN(C)c1ccc(/C=C/c2ccnc3c(Cl)cccc23)cc1
[1]
  Potency: inactive
[4]
  Potency: inactive

## CN(C(=O)c1cc2c(cc1Br)OCO2)c1cccc2ccccc12
[1]
  Potency: inactive
[4]
  Potency: inactive
[3]
  Potency: inactive

## COc1ccc(Oc2ncc3nc(C)c(=O)n(Cc4cccs4)c3n2)cc1
[6]
  activity change, negative = inhibition: 4.45%
[7]
  Potency: 10 µM (active)
[8]
  activity change, negative = inhibition: -5.89%
[9]
  outcome: inactive
[10]
  Potency: > 46 µM
[11]
  Potency: inactive
[12]
  Potency: inactive
[13]
  Potency: 3.16 µM (active)
[14]
  outcome: inactive
[15]
  activation: -21.2%
[1]
  Potency: inactive
[2]
  Potency: inactive

## O=C1/C(=C\c2cc(Cl)c(O)c(Cl)c2)SC(=S)N1Cc1ccccc1
[1]
  Potency: inactive
[4]
  Potency: inactive
[3]
  Potency: inactive

## CCSc1nnc(-c2sc3nnc(-c4ccccc4)c(-c4ccccc4)c3c2N)o1
[16]
  Potency: 25.9 µM (active)
[1]
  Potency: inactive
[2]
  Potency: 112 µM (active)
[3]
  Potency: inactive

## Cc1ccc(/C=C/C(=O)c2ccc(N3CCOCC3)cc2)s1
[1]
  Potency: inactive
[2]
  Potency: 100 µM (active)
[3]
  Potency: inactive

## O=C(C1=NN(c2ccccc2)C2C(=O)N(c3ccccc3)C(=O)C12)c1ccccc1 (stereo unspecified)
[16]
  Potency: inactive
[1]
  Potency: inactive
[2]
  activation: 11% [at 17.1 µM, percent relative to cAMP agonist control]
[5]
  Potency: 15.8 µM (active)

## N=C1/C(=C\c2coc3ccccc3c2=O)C(=O)N=C2SC=CN12
[1]
  Potency: inactive
[4]
  Potency: inactive
[3]
  activity change, negative = inhibition: 46.8% [at 30.8 µM]

## CC(C)N1CCc2c(sc(NC(=O)c3ccc(C(=O)c4ccccc4)cc3)c2C(N)=O)C1
[1]
  Potency: inactive
[4]
  Potency: inactive
[3]
  Potency: inactive

## COC(=O)C1=NN(c2ccc(C)cc2)C2(S1)SC(C(C)=O)=C(C)N2c1ccccc1 (stereo unspecified)
[1]
  Potency: inactive
[2]
  Potency: 100 µM (active)
[3]
  Potency: inactive
[5]
  Potency: inactive

## COc1ccc(NC(=O)c2csc3c2CCCCC3)c(OC)c1
[1]
  Potency: inactive
[2]
  Potency: inactive
[3]
  Potency: inactive
[5]
  Potency: inactive

## N#CC(C#N)=C1C=C2C=C(N3CCCCCC3)CCC2CC1 (stereo unspecified)
[1]
  Potency: inactive
[4]
  Potency: inactive

## Cc1cc(N(C)C)c(C)cc1/C=C/c1ccnc2ccccc12
[1]
  Potency: inactive
[4]
  Potency: inactive
